About 2,000 (36%) of roughly 5,500 compounds were called active. About 18% were inconclusive and are not listed. Rule as the data show it: active = normalized growth mostly below about 0.91 (no sharp cut-off); inconclusive = no clear call, values can overlap the other calls; inactive = mostly above about 0.92. Some of the results follow.
Test: chemical genetic growth profiling, strain panel (AID 1159580);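 also: tested at 20 µM; growth read once vehicle control cultures reached saturation at 30 °C; 1 = growth at the plate median or of vehicle wells; lower values mean less growth of the strain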
Conditions: S. cerevisiae deletion strains, growth OD

Measured: normalized growth

O=c1ccc2ccc(O)cc2o1
inactive: locus YAL021C, strain ccr4, hits give low values 1.05 | locus YAL026C, strain drs2, hits give low values 0.984 | locus YAL030W, strain snc1, hits give low values 0.999 | locus YBL061C, strain skt5, hits give low values 0.991 | locus YBR009C, strain hhf1, hits give low values 1.01 | locus YBR023C, strain chs3, hits give low values 1.01 | locus YBR171W, strain sec66, hits give low values 0.987 | locus YBR231C, strain swc5, hits give low values 0.976 | locus YBR279W, strain paf1, hits give low values 1.01 | locus YCL011C, strain gbp2, hits give low values 1.01 | locus YCL016C, strain dcc1, hits give low values 1.02 | locus YCL069W, strain vba3, hits give low values 0.996 | locus YCR088W, strain abp1, hits give low values 0.996 | locus YDL005C, strain med2, hits give low values 0.981 | locus YDL040C, strain nat1, hits give low values 0.988 | locus YDR001C, strain nth1, hits give low values 0.988 | locus YDR069C, strain doa4, hits give low values 0.993 | locus YDR137W, strain rgp1, hits give low values 1.02 | locus YDR159W, strain sac3, hits give low values 0.972 | locus YDR195W, strain ref2 0.942 | locus YDR297W, strain sur2, hits give low values 0.986 | locus YDR334W, strain swr1, hits give low values 0.985 | locus YDR335W, strain msn5, hits give low values 1 | locus YDR392W, strain spt3, hits give low values 0.96 | locus YEL003W, strain gim4, hits give low values 0.988 | locus YEL037C, strain rad23, hits give low values 0.985 | locus YEL061C, strain CIN8 (second series), hits give low values 0.989 | locus YER015W, strain faa2, hits give low values 1.01 | locus YER016W, strain bim1, hits give low values 0.996 | locus YER111C, strain swi4, hits give low values 0.981 | locus YER155C, strain BEM2 (second series), hits give low values 0.986 | locus YFR010W, strain ubp6, hits give low values 0.976 | locus YGL167C, strain pmr1, hits give low values 0.99 | locus YGL173C, strain kem1, hits give low values 0.988 | locus YGL227W, strain vid30, hits give low values 0.983 | locus YGL240W, strain doc1, hits give low values 0.976 | locus YGL253W, strain hxk2, hits give low values 0.972 | locus YHR013C, strain ard1, hits give low values 0.997 | locus YHR027C, strain rpn1, hits give low values 0.981 | locus YHR142W, strain chs7, hits give low values 1.01 | locus YJL092W, strain hpr5, hits give low values 0.994 | locus YJL095W, strain BCK1 (second series), hits give low values 1 | locus YJL115W, strain asf1, hits give low values 0.985 | locus YJL129C, strain trk1, hits give low values 0.972 | locus YJL154C, strain vps35, hits give low values 0.988 | locus YJL164C, strain tpk1, hits give low values 1.01 | locus YJL166W, strain qcr8, hits give low values 1 | locus YKL160W, strain elf1, hits give low values 1.01 | locus YKR026C, strain gcn3, hits give low values 0.991 | locus YKR091W, strain srl3, hits give low values 0.992 | locus YLL001W, strain dnm1, hits give low values 1.01 | locus YLL026W, hits give low values 1 | locus YLL041C, strain sdh2, hits give low values 0.992 | locus YLR027C, strain aat2, hits give low values 1.01 | locus YLR221C, strain rsa3, hits give low values 0.98 | locus YLR258W, strain gsy2, hits give low values 1.03 | locus YLR262C, strain YPT6 (second series), hits give low values 1.01 | locus YLR320W, strain mms22, hits give low values 0.975 | locus YLR342W, strain FKS1, hits give low values 1 | locus YLR357W, strain rsc2, hits give low values 0.996 | locus YLR370C, strain arc18, hits give low values 1 | locus YLR384C, strain iki3, hits give low values 0.988 | locus YML120C, strain ndi1, hits give low values 1.01 | locus YMR058W, strain fet3, hits give low values 0.99 | locus YMR125W, strain sto1, hits give low values 1.01 | locus YMR129W, hits give low values 0.993 | locus YMR205C, strain PFK2, hits give low values 1.02 | locus YMR231W, strain pep5, hits give low values 0.982 | locus YNL071W, strain lat1, hits give low values 1 | locus YNL209W, strain ssb2, hits give low values 1.01 | locus YNL248C, strain rpa49, hits give low values 0.999 | locus YNL322C, strain KRE1 (second series), hits give low values 0.996 | locus YNR049C, strain mso1, hits give low values 0.979 | locus YOR001W, strain rrp6, hits give low values 0.931 | locus YOR070C, strain gyp1, hits give low values 0.999 | locus YOR080W, strain dia2, hits give low values 0.992 | locus YOR083W, strain WHI5, hits give low values 1.03 | locus YOR106W, strain vam3, hits give low values 1.03 | locus YOR265W, strain rbl2, hits give low values 0.994 | locus YOR270C, strain vph1, hits give low values 0.985 | locus YOR290C, strain snf2, hits give low values 1 | locus YPL051W, strain arl3, hits give low values 0.997 | locus YPL078C, strain atp4, hits give low values 1.01 | locus YPL106C, strain sse1, hits give low values 1.03 | locus YPL240C, strain hsp82, hits give low values 0.998
